Consider 27 molecules from PubChem BioAssay (NCI).

Compounds without any hit were thinned out: in the full panel of roughly 83,000, 20% have a hit.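 Cell lines were cultured in 96-well plates, exposed to a single compound concentration, and assessed for percent growth 48 hours later.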 Calls of active or inactive are those of the source. How the source made its calls: active means growth percent below 10; inactive means the rest.

This assay relates to HL-60(TB) leukemia. Nature of the assay: NCI-60 one-dose screen, 48 h (100 = growth as untreated, 0 = no growth, -100 = all killed). To be noted: 10 µM unless noted.
On to `COc1ccc(Nc2nc(NCCNc3ccnc4cc(Cl)ccc34)nc(N3CCOCC3)n2)cc1`, for which the growth is 22.8% (inactive). As to `CCCCCCCCCCCCNCCCc1ccccc1`, the growth is 32.3% (inactive).

Turning to `COc1cc2c(cc1OCCCCCN1CCN(c3ncnc4ccccc34)CC1)N=CC1CCCN1C2=O` (configuration not stated), the growth was -25.8% (active). As to `O=S(=O)(O)c1ccc(N=NSc2ccc3ccccc3c2)cc1`, the growth is 98.8% (inactive). On to `CC(C)[C@]12O[C@H]1[C@@H]1O[C@]13[C@]1(O[C@H]1C[C@H]1C4=C(CC[C@@]13C)C(=O)OC4)[C@@H]2OC(=O)CN(C)C`, for which the growth was -24.3% (active).

As to `Nc1ccc(Oc2c(F)c(F)c(Oc3ccc(N)cc3)c(F)c2F)cc1`, the growth is 76.9% (inactive). Then `COc1ccc2c(OCc3nnc4ccc(-c5ccccc5)nn34)ccnc2c1`, with 106% [2.5 µM] (inactive); and `CC(C)(C)CC(C)(C)Nc1c(-c2c(O)c3ccccc3oc2=O)nc2sccn12`, with 99.7% (inactive). In the case of `CCOC(=O)C1=C(CCl)NC(=O)NC1c1ccc2c(c1)OCO2` (configuration not stated), the growth is 56.9% (inactive).

Take `Cn1c(-c2ccccc2)cc(=O)cc1-c1ccccc1`: the growth was 99.8% (inactive). As for `Cc1ccccc1OC(=O)c1cccc(Cl)c1`, the growth was 60.4% (inactive).

Turning to `COc1cccc(/C=C2\COc3ccc(O)cc3C2=O)c1`, the growth was -20.1% (active).

Take `O=C(Cn1ccnc1)NC(c1ccccc1)c1ccccc1`: the growth was 96.7% (inactive). Regarding `Cc1noc(C)c1CSc1ccccc1C(=O)N1CCN(c2cccc(C(F)(F)F)c2)CC1`, the growth is 74.4% (inactive). In the case of `CCc1ccccc1-n1c(-c2ccc(OC)cc2)cc(-c2ccc(OC)cc2)c(C#N)c1=O`, the growth is 121% (inactive).

Turning to `NNC(=S)N/N=C/c1ccccn1`, the growth was 1% (active).

With `c1ccc2c(c1)oc1cc3sccc3nc12`, the growth is 103% (inactive). On to `CC(C)OP(=O)(O)c1ncc(-c2ccc(C(F)(F)F)cc2)c(NC2CCCCCC2)n1`, for which the growth was 44.4% (inactive). In the case of `COc1cc(/C=C/c2cc(/C=C/c3ccc(O)c(OC)c3)nc(N)n2)ccc1O`, the growth was 3.67% (active).

As for `CCCNC(=O)Oc1ccc(/C(=C(/C)Cc2ccc(OC)cc2)c2ccc(OCCN3CCCCC3)cc2)cc1`, the growth was 58.6% (inactive). As for `Cc1ccc2c(n1)C(=O)C(Br)=C(C1CCCC1)C2=O`, the growth was 76.1% (inactive). As to `NC(=O)N1N=C(c2ccc(Cl)cc2)CC1c1cn(-c2ccccc2)nc1-c1ccc(Cl)cc1` (configuration not stated), the growth is 80.9% (inactive). Take `COc1ccc(OC)c2c1C(=O)CC2C` (configuration not stated): the growth is 103% (inactive).

`Cc1cc(Nc2nc(-c3ccc(F)cc3)nc3ccccc23)n[nH]1`: the growth was 39% (inactive). As for `O=C1c2ccccc2C(=O)C1c1ccc(Br)cc1`, the growth was 105% (inactive). Regarding `CC1(C)CC(=O)C2=C(C1)Nc1cc3c(cc1C2c1ccc(F)cc1)OCO3` (configuration not stated), the growth is 90.2% (inactive). As for `CCCCCCCC/C=C\CCCCCCCCOc1ccccc1CC(=O)NCC[N+](C)(C)C`, the figure is 67% (inactive).
